TPT1 inh – C. albicans TPT1 enzyme inhibition | inhibition, % at 5 µM | recombinant caTPT1, FP RNA substrate dephosphorylation | 300,000 compounds, 0.81% hits;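 active means inhibition above the mean of all tested compounds plus 3 SD, set per screening campaign, cut at about 24% in these data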;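 further: plate controls were DMSO alone for no effect and ferristatin control at 100 nM for full effect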
Platelet DG rel – modulates dense granule release in human platelets | human platelet-rich plasma, SFLLRN dense granule ATP release, luminescence | inhibition, %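 (compounds screened at 7.5 µM in platelet-rich plasma)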 | 300,000 compounds, 0.22% hits | AID 1663;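 active means mean replicate score, as percent of positive control, at or above 50; inconclusive means mean below 50 but at least one replicate at or above 50; inactive means mean and every replicate below 50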
Rtt109 Vps75 – blocks Candida albicans Rtt109/Vps75 acetyltransferase activity | Q5AAJ8 | purified Rtt109/Vps75, ThioGlo CoA-SH fluorescence, 4 h | inhibition, % at 34.9 µM | 330,000 compounds, 0.16% hits;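 active means inhibition of at least 50% in every replicate; inconclusive means best replicate reaches 50% inhibition but some replicates fall short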
Target sequence (Q5AAJ8 whole entry, looked up): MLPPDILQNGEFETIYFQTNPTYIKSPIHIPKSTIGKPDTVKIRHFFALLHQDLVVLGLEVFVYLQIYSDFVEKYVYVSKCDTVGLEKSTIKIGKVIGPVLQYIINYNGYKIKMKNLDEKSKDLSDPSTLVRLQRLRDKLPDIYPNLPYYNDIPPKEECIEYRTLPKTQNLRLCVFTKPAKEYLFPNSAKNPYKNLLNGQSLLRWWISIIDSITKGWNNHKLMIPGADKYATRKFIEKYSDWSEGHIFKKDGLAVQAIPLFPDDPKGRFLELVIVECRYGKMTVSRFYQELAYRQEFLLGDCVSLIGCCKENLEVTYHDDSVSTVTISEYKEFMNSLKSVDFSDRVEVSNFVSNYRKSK
WT yeast gro inh – growth inhibition of WT yeast, mitochondrial fusion screen; mitochondrial fusion phenotypic screen, WT strain; inhibition, % at 10 µM; 190,000 compounds, 2.1% hits; in the data active means inhibition above about 58%; tested in S. cerevisiae
PHOSPHO1 inh – inhibitors of human PHOSPHO1 phosphatase | Q8TCT1 | recombinant PHOSPHO1, absorbance phosphatase assay | inhibition, % at 13.3 µM | 290,000 compounds, 1.1% hits | AID 1565; in the data active means inhibition above about 60%
Target sequence (Q8TCT1 whole entry, looked up): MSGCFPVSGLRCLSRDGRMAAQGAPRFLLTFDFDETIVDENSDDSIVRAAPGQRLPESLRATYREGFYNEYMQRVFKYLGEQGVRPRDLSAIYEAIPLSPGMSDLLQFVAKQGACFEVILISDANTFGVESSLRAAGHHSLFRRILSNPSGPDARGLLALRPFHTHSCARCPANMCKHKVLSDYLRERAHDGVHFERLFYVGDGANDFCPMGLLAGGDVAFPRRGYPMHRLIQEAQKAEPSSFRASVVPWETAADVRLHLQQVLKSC
SKKanGAS inh – inhibitors of SKKanGAS S. pyogenes growth in kanamycin (SK-promoter or general growth effect). BacTiter-Glo, 6 h. inhibition, % at 7.5 µM. 300,000 compounds, 1.3% hits. AID 1662;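 active means mean replicate score, as percent of positive control median, at least 50; inconclusive means mean below 50 but one replicate at or above 50; inactive means mean and every replicate below 50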;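 further: strain carries kanamycin resistance gene driven by streptokinase promoter and grows in 40 µg/ml kanamycin; loss of luminescence reflects streptokinase promoter inhibition or plain growth inhibition; 0% = median of DMSO wells and 100% = positive control at its reference dose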
* = called active by the depositor; ? = inconclusive; . = not tested or not shown; + = active, no number. Shown are actives, neighbours in structure and some others; about 3.9% of the full set was active somewhere.

SMILES | TPT1 inh | Platelet DG rel | Rtt109 Vps75 | WT yeast gro inh | PHOSPHO1 inh | SKKanGAS inh
CCOC(=O)CC1(NC(=O)C2CCC(=O)N(Cc3ccccc3OC)C2)CCCCC1 (centres undefined) | . | -13 | -6 | . | 66* | 0
Cc1ccccc1-n1c(=O)cc(N2CCN(C(=O)c3ccco3)CC2)[nH]c1=O | -2 | 52* | -5 | 12 | -8 | -2
CC(=O)Nc1nc2ccccc2n1Cc1ccccc1C | -4 | -3 | -3 | 9 | 48 | 25
CCOC(=O)c1c(-c2ccc(C)cc2)csc1NC(=O)C1CCCO1 (centres undefined) | 1 | 0 | -1 | 58* | -8 | 5
Cn1c(SCC(=O)NC2CCCCC2)nnc1-c1cccnc1 | -5 | 0 | 54* | . | 20 | -16
O=C(c1sccc1Cl)N1CCN(Cc2ccc3c(c2)OCO3)CC1 | -4 | 0 | -24 | . | -6 | -4
CC(C)Nc1nc(NC(C)C)nc(Nn2cnnc2)n1 | 5 | 1 | 3 | -17 | 15 | -5
COc1ccc(N(C)C(=O)C2CCCN2S(=O)(=O)c2cccc3nsnc23)c(OC)c1 (centres undefined) | -2 | -2 | -3 | . | 64* | -1
CCOC(=O)C1=CNS(=O)(=O)NC1c1ccc(C(=O)OC)cc1 (centres undefined) | . | . | -4 | . | . | .
Cc1ccc(S(=O)(=O)N2CCCCC2)cc1NC(=O)Cn1c(=O)cnc2ccccc21 | 2 | 0 | 7 | 0 | 60* | -15
COc1ccc(C(C)=O)cc1CC(=O)Nc1ccc2c(c1)CCC2 | -2 | -5 | 0 | . | 35 | 15
O=C(CCNC(=O)OCC1c2ccccc2-c2ccccc21)NOCc1ccccc1 | . | . | -4 | . | . | .
COc1ccc(-c2sc3cc(OC)c(OC)cc3c2C#CC2(O)CCCCC2)cc1 | . | . | 2 | . | . | .
O=C(c1ccc(Cl)cc1)C1C2C(=O)N(c3ccccc3)C(=O)C2C2CCCN21 (centres undefined) | . | 5 | -21 | 16 | 84* | 4
CC(=O)n1c(-c2ccccc2)c(CO)c2ccccc21 | -2 | 0 | 0 | . | -13 | -3
COc1ccc(OCc2cc(C(=O)NCCN3CCCc4ccccc43)no2)c(Cl)c1 | 21 | -5 | 0 | . | 14 | 11
CCn1c(-c2csc3ccccc23)n[nH]c1=S | 1 | -9 | 7 | -15 | -6 | -3
Cc1cc(NC(=O)c2ccco2)sc1C | . | . | 4 | . | . | .
Cc1[nH]n(-c2nc(-c3ccc(Cl)cc3)cs2)c(=O)c1N=Nc1ccc(O)cc1 | 7 | -3 | -2 | 18 | -13 | 61*
c1ccc2[nH]c(-c3ccc4c(c3)OCO4)nc2c1 | -5 | 73* | . | . | . | 31
COc1cc(C(=O)OCC(=O)NC(N)=O)cc(CN2C(=O)c3ccccc3C2=O)c1OC | -2 | 10 | 19 | . | 10 | 5
CN1/C(=C/c2cc[n+](C)c3ccccc23)C=Cc2ccccc21 | . | . | 17 | 91* | 14 | .
COc1cc(NC(=O)c2ccc(NC3=NC4CS(=O)(=O)CC4S3)cc2)cc(OC)c1OC (centres undefined) | -4 | -8 | -2 | . | 28 | -7
COc1ccc(NC(=O)Cn2nnc(-c3ccccc3NC(=O)C3CC3)n2)cc1 | -4 | -25 | -6 | -30 | -2 | -4
CC1CCN(C(=O)c2ccc3c(c2NCCO)C(=O)c2ccccc2C3=O)CC1 | -5 | -5 | -4 | 71* | -1 | 12
SMILES | TPT1 inh | Platelet DG rel | Rtt109 Vps75 | WT yeast gro inh | PHOSPHO1 inh | SKKanGAS inh
O=C(O)c1cc(S(=O)(=O)Nc2ccc3oc(=O)sc3c2)ccc1O | 0 | -10 | . | 2 | 63* | -12
COc1ccc(NS(=O)(=O)c2ccc(C(=O)N3CCC(C)CC3)cc2)cc1 | . | . | 0 | . | . | .
CCOC(=O)Cc1csc(SCC(=O)Nc2oc(C)c3c(C)n[nH]c(=O)c23)n1 | . | . | 13 | . | . | .
CCC(NC(=S)NCc1ccc(F)cc1)c1ccc(C(C)C)cc1 (centres undefined) | 2 | 3 | 6 | . | 26 | 40
NS(=O)(=O)c1ccc(N2N=C(c3ccccc3)CC2c2ccccc2Br)cc1 (centres undefined) | . | . | -3 | . | . | .
CC/C(=C/c1ccccc1)c1cccc2[nH]c3c(OC)cccc3c12 | 3 | 0 | 2 | . | -41 | 99*
O=C(O)CCCNc1cc(N2CCC3(CC2)OCCO3)c2noc3c2c1C(=O)c1ccccc1-3 | -15 | . | . | 19 | -16 | .
CCc1ccccc1N1CSC2=C(C#N)C(c3cc(OC)c(OC)cc3OC)CC(=O)N2C1 (centres undefined) | 9 | -5 | 4 | -1 | 6 | 3
CCOC(=O)N1CCN(C(=O)c2ccc3c(c2)NC(=O)/C(=C\c2ccc(OC)c(OC)c2)S3)CC1 | 3 | 2 | 15 | . | 38 | 101*
COc1ccc(Cc2nnc(NC(=O)c3ccccc3F)s2)cc1 | . | 6 | -2 | . | 25 | 0
CCOC(=O)CN1NC2(CCCCC2)NC1=S | 0 | -6 | 13 | -8 | 100* | 14
CC(C)c1nc(SCC(=O)Nc2ccc(N3CCOCC3)cc2)c2ccccc2n1 | 3 | 0 | + | -14 | -4 | 0
Cc1cc(C)c(C)c(C(=O)COC(=O)CNC(=O)CNC(=O)c2ccco2)c1C | -3 | -19 | -4 | . | 8 | -1
Cc1ccc(C)c(C(=O)CCC(=O)NNC(=O)c2cccs2)c1 | . | . | -2 | . | . | .
CS(=O)(=O)NCCNc1ncc(C(F)(F)F)cc1Cl | 1 | 2 | 5 | 1 | 32 | 4
CCC1C(=O)C(CC)C(c2ccccc2)NC1c1ccccc1 (centres undefined) | 1 | 1 | 3 | . | . | 11
Cc1cc(C)n2c(Br)c(CSc3nc4ccccc4o3)nc2n1 | 1 | 7 | -17 | 3 | 80* | -3
Cc1cccc(-n2c(-c3ccoc3C)n[nH]c2=S)c1 | -2 | 8 | 0 | 0 | 9 | 6
O=C(NNc1ccccc1)C(=O)NNS(=O)(=O)c1ccc(CCCl)cc1 | -6 | 10 | 65* | . | 15 | 0
Cc1ccc(C(=O)NNC(=S)NC(=O)COc2ccccc2)cc1 | -2 | -4 | -3 | 84* | 97* | 33
O=C(N/N=C1/C(=O)c2cccc3cccc1c23)c1ccc(Cl)cc1 | 11 | 5 | 12 | 23 | 28 | 100*
Cc1ccc(Nc2cc(C)nn2-c2nc(C)cc(C)n2)cc1 | -4 | 1 | 0 | 75* | -4 | 101*
CC1=CCC(C(=O)O)(C(=O)N/N=C/c2cccs2)C(c2ccc([N+](=O)[O-])cc2)C1 (centres undefined) | 0 | 4 | 7 | 70* | 17 | -2
COCCn1c(C(=O)N2CCCC2)cc2c1C[C@H]1CN(C(=O)c3ccccc3)[C@@](Cc3ccc(F)cc3)(C(=O)OC)[C@@H]21 | -1 | . | . | -2 | -16 | .
CC(=O)c1c(C)n(CC(=O)NCc2ccco2)c2ccccc12 | -4 | -6 | -8 | -7 | 69* | -9
CC1Oc2ccccc2C=C1/C=N/NC(=O)c1ccccc1O (centres undefined) | -3 | 7 | -2 | 71* | 4 | -3
